In the supplement of paper PMC8866396:
± gives the standard deviation of the averaged measurements.

Assays:
[1] = test system: IL-6-GFP PC-9GR; experiment: cell viability (CCK-8 OD) relative to DMSO control (fraction of control); higher = more viable cells; settings: compound concentration: 10 uM; treatment time: 48 h
Procedure, shortened: (§1)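 Each well's viability is its CCK-8 optical density divided by that of the vehicle control well. The cells, PC-9 and PC-9GR lung cancer lines overexpressing IL-6-GFP from a lentiviral construct, were seeded at 3000 cells/well in 96-well plates and exposed for 48 h to each compound of a purchased 510-compound library at a final 10 μM, in two independent replicates.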

[2] = test system: IL-6-GFP PC-9; experiment: as above; settings: compound concentration: 10 uM; treatment time: 48 h
Procedure, shortened: as §1

Compound | cell viability [1] | cell viability [2]
CC1CC(=O)CC2CCC3C4CCC(O)C4(C)CCC3C12C (stereo not drawn) [Mesterolone] | 1.26 ± 0.32 | 1.21 ± 0.12
O=P1(NCCCl)OCCCN1CCCl (stereo not drawn) [Ifosfamide] | 1.15 ± 0.092 | 0.8 ± 0.02
Cc1cccc(C(C)c2c[nH]cn2)c1C.Cl (stereo not drawn) [Medetomidine HCl] | 1.25 ± 0.37 | 1.09 ± 0.011
Cn1cc(C2=C(c3cn(C4CCN(Cc5ccccn5)CC4)c4ccccc34)C(=O)NC2=O)c2ccccc21 | 1.09 ± 0.062 | 1.09 ± 0.16
Cl.Cn1c(CCCC(=O)O)nc2cc(N(CCCl)CCCl)ccc21 [Bendamustine HCl] | 1.26 ± 0.066 | 1.2 ± 0.11
COC1=CC2C3Cc4ccc(OC)c(O)c4C2(CCN3C)CC1=O.Cl (stereo not drawn) [Sinomenine hydrochloride] | 1.33 ± 0.43 | 1.28 ± 0.086
CC1CCC2N(C1)CC1C3CC4C(CC(O)C5CC(O)CCC54C)C3CCC1C2(C)O (stereo not drawn) [Peimine] | 1.12 ± 0.26 | 1.211 ± 0.0049
CC12CCC3c4ccc(OC(=O)N(CCCl)CCCl)cc4CCC3C1CCC2OP(=O)([O-])[O-].[Na+].[Na+] (stereo not drawn) [Estramustine phosphate sodium] | 0.645 ± 0.29 | 1.01 ± 0.25
COc1cc2c(c(OC)c1OC)-c1ccc(OC)c(=O)cc1C(NC(C)=O)CC2 (stereo not drawn) [Colchicine] | 0.584 ± 0.1 | 0.686 ± 0.078
COC(=O)CC(O)(CCC(C)(C)O)C(=O)OC1C(OC)=CC23CCCN2CCc2cc4c(cc2C13)OCO4 (stereo not drawn) [Harringtonine] | 0.245 ± 0.14 | 0.323 ± 0.058
CC(C)C12OC1C1OC13C1(C)CCC4=C(COC4=O)C1CC1OC13C2=O (stereo not drawn) [Triptonide] | 0.403 ± 0.18 | 0.467 ± 0.063
O=C(O)CCCc1ccc(N(CCCl)CCCl)cc1 [Chloroambucil] | 0.937 ± 0.15 | 0.97 ± 0.18
CCC1=CC2CN3CCc4c([nH]c5ccccc45)C(C(=O)OC)(C2)C13 (stereo not drawn) [Catharanthine] | 1.02 ± 0.093 | 1.1 ± 0.1
COC1=CC2C3Cc4ccc(OC)c(O)c4C2(CCN3C)CC1=O (stereo not drawn) [Sinomenine] | 1.31 ± 0.18 | 1.19 ± 0.097
Cc1c(N)nc(C(CC(N)=O)NCC(N)C(N)=O)nc1C(=O)NC(C(=O)NC(C)C(O)C(C)C(=O)NC(C(=O)NCCc1nc(-c2nc(C(=O)NCCC[S+](C)C)cs2)cs1)C(C)O)C(OC1OC(CO)C(O)C(O)C1OC1OC(CO)C(O)C(OC(N)=O)C1O)c1c[nH]cn1.O=S(=O)([O-])O (stereo not drawn) [Bleomycin sulfate] | 0.653 ± 0.13 | 0.473 ± 0.051
O.O=P1(N(CCCl)CCCl)NCCCO1 (stereo not drawn) [Cyclophosphamide Monohydrate] | 1.16 ± 0.065 | 1.2 ± 0.029
CCC1(O)C(=O)OCc2c1cc1n(c2=O)Cc2cc3ccccc3nc2-1 (stereo not drawn) [Camptothecin] | 0.807 ± 0.36 | 0.364 ± 0.036
O=c1c2ccccc2[se]n1-c1ccccc1 [Ebselen] | 0.788 ± 0.063 | 1.36 ± 0.22
CCC1(O)C(=O)OCc2c1cc1n(c2=O)Cc2c-1nc1ccccc1c2CCNC(C)C.Cl (stereo not drawn) [Belotecan (CKD-602) hydrochloride] | 0.322 ± 0.15 | 0.349 ± 0.055
Cn1c(CCCC(=O)O)nc2cc(N(CCCl)CCCl)ccc21 [Bendamustine] | 1.02 ± 0.09 | 1.02 ± 0.18
CC12CCC3C(CCC4=C(O)C(=O)CCC43C)C1CCC2=O (stereo not drawn) [Formestane] | 1.4 ± 0.13 | 0.466 ± 0.055
COc1cc2c(cc1O)CC1c3c(cc(O)c(OC)c3-2)CCN1C (stereo not drawn) [Boldine] | 0.922 ± 0.2 | 1.05 ± 0.11
c1ccc2c(c1)Sc1ccccc1N2CC1CN2CCC1CC2 (stereo not drawn) [Mequitazine] | 0.705 ± 0.19 | 1.01 ± 0.021
CC(C)[N+](C)(CCC(C(N)=O)(c1ccccc1)c1ccccc1)C(C)C.[I-] [Isopropamide Iodide] | 0.876 ± 0.069 | 0.841 ± 0.16
NC(Cc1ccc(N(CCCl)CCCl)cc1)C(=O)O (stereo not drawn) [Melphalan] | 0.78 ± 0.037 | 0.891 ± 0.076
O=C(O)c1nn(Cc2ccc(Cl)cc2Cl)c2ccccc12 [Lonidamine] | 1.29 ± 0.1 | 1.19 ± 0.13
CC(C)C12OC1C1OC13C1(C)CCC4=C(COC4=O)C1CC1OC13C2O (stereo not drawn) [Triptolide (PG490)] | 0.466 ± 0.21 | 0.447 ± 0.12
C=CCN1CC(C(=O)N(CCCN(C)C)C(=O)NCC)CC2c3cccc4[nH]cc(c34)CC21 (stereo not drawn) [Cabergoline] | 0.968 ± 0.23 | 1.05 ± 0.21
COc1cc(C2c3cc4c(cc3C(O)C3COC(=O)C23)OCO4)cc(OC)c1OC (stereo not drawn) [Picropodophyllin (PPP)] | 0.668 ± 0.27 | 0.603 ± 0.07
